Measured values published in PubChem BioAssay (NCI).
Compounds without any hit were thinned out: in the full panel of roughly 79,000, 15% have a hit. Active and inactive are the calls of the source. Cut-off read from the data, not from the text of the source: active = growth inhibition above about 70%; inactive = the rest.

Key:
[1] = NCI Yeast Anticancer Drug Screen. Data for the rad52 strain (AID 147);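 note: 0% = growth of vehicle-treated control cultures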; conditions: S. cerevisiae rad52 mutant growth inhibition, hits give high values
Summary of the method: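 Measured: yeast growth inhibition. System: strain with a defined DNA damage repair alteration. Reference: vehicle-treated control cultures.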

[2] = NCI Yeast Anticancer Drug Screen. Data for the wt1 strain (AID 149);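 note: 0% = growth of vehicle-treated wt1 cultures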; conditions: S. cerevisiae wt1 strain (SPY 50644) growth inhibition, hits give high values
Summary of the method: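 Using yeast strain wt1, compound-induced growth inhibition was determined against vehicle-treated cultures.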

[3] = NCI Yeast Anticancer Drug Screen. Data for the rad50EPP+ strain (AID 151);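 note: 0% = growth of vehicle-treated control cultures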; conditions: S. cerevisiae rad50 mutant strain, hits give high values
Summary of the method: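 One strain with a rad50 alteration (rad50EPP+) was compound-treated, its growth then compared to that of vehicle controls.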

[4] = NCI Yeast Anticancer Drug Screen. Data for the rad50 strain (AID 155);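 note: 0% = growth of vehicle-only cultures of the same strain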; conditions: S. cerevisiae rad50 strain growth inhibition, hits give high values
Summary of the method: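 Relative growth inhibition (compound vs vehicle) was measured in yeast with a defined repair-gene alteration.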

[5] = NCI Yeast Anticancer Drug Screen. Data for the mec2-1 strain (AID 157); conditions: S. cerevisiae mec2-1 strain, hits give high values
Summary of the method: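 Test agents were screened against the mec2-1 yeast strain, with defined DNA repair or cell cycle alteration. Growth was scored as inhibition against vehicle-only controls.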

[6] = NCI Yeast Anticancer Drug Screen. Data for the sgs1 mgt1 strain (AID 161);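 note: 0% = growth of cultures given vehicle only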; conditions: S. cerevisiae sgs1 mgt1 strain, hits give high values
Summary of the method: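 Inhibition of yeast growth, normalised to vehicle-treated controls, is reported for a strain bearing genetic alterations in DNA damage repair.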

[7] = NCI Yeast Anticancer Drug Screen. Data for the CLN2oe strain (AID 163);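 note: 0% = growth of vehicle-only control cultures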; conditions: S. cerevisiae CLN2oe strain, hits give high values
Summary of the method: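 Here, growth inhibition in a cell-cycle-altered yeast strain after compound exposure was quantified against vehicle control growth.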

[8] = NCI Yeast Anticancer Drug Screen. Data for the cln2 rad14 strain (AID 165);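 note: 0% = growth equal to vehicle treated cultures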; conditions: S. cerevisiae cln2 rad14 strain, hits give high values
Summary of the method: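 Growth of compound-exposed yeast (cln2 rad14 genotype) measured and expressed as inhibition relative to vehicle.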

[9] = NCI Yeast Anticancer Drug Screen. Data for the bub3 strain (AID 167); conditions: S. cerevisiae bub3 mutant strain, hits give high values
Summary of the method: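 Screening used yeast with an engineered genetic alteration affecting cell cycle control. Compound-exposed cultures were compared with vehicle cultures, and reduced growth was taken as inhibition.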

[10] = NCI Yeast Anticancer Drug Screen. Data for the wt2 strain (AID 169);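 note: 0% = growth of vehicle-treated yeast cultures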; conditions: S. cerevisiae wt2 strain growth inhibition, hits give high values
Summary of the method: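 Genetically defined yeast strains from a DNA-repair/cell-cycle panel were used. Compound-exposed yeast growth was measured, and the inhibition was calculated relative to vehicle treatment.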

[11] = NCI Yeast Anticancer Drug Screen. Data for the mlh1 strain (AID 171);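 note: 0% = growth of vehicle-treated control cultures of the same strain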; conditions: S. cerevisiae mlh1 strain growth inhibition, hits give high values
Summary of the method: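 Here the genetically defined yeast mutant is grown with each compound, and the extent to which its growth falls below that of vehicle-exposed cells is reported.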

[12] = NCI Yeast Anticancer Drug Screen. Data for the sgs1 strain (AID 173);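 note: 0% = growth of vehicle-only control cultures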; conditions: S. cerevisiae sgs1 mutant, hits give high values
Summary of the method: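 Relative growth inhibition, referenced to vehicle, was determined in a yeast strain with a defined alteration affecting DNA damage repair or cell cycle control after compound exposure.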

[13] = NCI Yeast Anticancer Drug Screen. Data for the mlh1 rad18 strain (AID 175); conditions: S. cerevisiae mlh1 rad18 strain growth inhibition, hits give high values
Summary of the method: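 In this whole-cell yeast screen, a strain with altered DNA damage repair is challenged with compound, and its growth is measured against matched vehicle-treated controls.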

[14] = NCI Yeast Anticancer Drug Screen. Data for the rad18 strain (AID 177); conditions: S. cerevisiae rad18 mutant growth inhibition, hits give high values
Summary of the method: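 Screen uses a yeast strain with a defined lesion in DNA damage repair; compound effect is read as loss of growth compared to untreated vehicle cultures.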

[15] = NCI Yeast Anticancer Drug Screen. Data for the rad14 strain (AID 159);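 note: 0% = growth of vehicle-treated control cultures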; conditions: S. cerevisiae rad14 strain growth inhibition, hits give high values
Summary of the method: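 Screen for anticancer potential: a yeast strain altered in DNA damage repair is grown with compound, and reduced growth is quantified against vehicle controls.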

[16] = at 5.0 µM (retest, dose inferred, filed as 0.5)
[17] = at 50.0 µM (retest, dose inferred, filed as 5.0)

Measured: growth inhibition

OCCN(CCO)c1ccc2c(c1)Cc1ccccc1-2
active: [6]; [17] 71% | [12]; at 100.0 µM 76% | [13]; [17] 84% | [13]; at 50.0 µM 77.4% | [14]; at 33.0 µM 82% | [14]; at 100.0 µM 90%
inactive: [1]; at 1.2 µM -9% | [1]; at 3.7 µM -15% | [1]; at 11.0 µM 3% | [1]; at 33.0 µM 20% | [1]; at 100.0 µM 43% | [2]; at 1.2 µM 0% | [2]; at 3.7 µM 5% | [2]; at 11.0 µM 6% | [2]; at 33.0 µM 6% | [2]; at 100.0 µM 17% | [3]; at 1.2 µM -6% | [3]; at 3.7 µM -3% | [3]; at 11.0 µM 17% | [3]; at 33.0 µM 43% | [3]; at 100.0 µM 53% | [4]; at 1.2 µM -12% | [4]; at 3.7 µM -15% | [4]; [16] 13% | [4]; at 11.0 µM -13% | [4]; at 33.0 µM 34% | [4]; [17] 48% | [4]; at 50.0 µM 34.1% | [4]; at 100.0 µM 65% | [5]; at 1.2 µM -3% | [5]; at 3.7 µM -4% | [5]; [16] 1% | [5]; at 11.0 µM -4% | [5]; at 33.0 µM -7% | [5]; [17] 12% | [5]; at 50.0 µM -11.8% | [5]; at 100.0 µM 1% | [6]; [16] 8% | [6]; at 50.0 µM 52.2% | [7]; at 1.2 µM -9% | [7]; at 3.7 µM -8% | [7]; at 11.0 µM -16% | [7]; at 33.0 µM -11% | [7]; at 100.0 µM -7% | [8]; [16] 6% | [8]; [17] 6% | [8]; at 50.0 µM -2.7% | [9]; at 1.2 µM -9% | [9]; at 3.7 µM -8% | [9]; [16] 2% | [9]; at 11.0 µM -13% | [9]; at 33.0 µM -13% | [9]; [17] 27% | [9]; at 50.0 µM 10.4% | [9]; at 100.0 µM 1% | [10]; at 1.2 µM 5% | [10]; at 3.7 µM 9% | [10]; at 11.0 µM 14% | [10]; at 33.0 µM 29% | [10]; at 100.0 µM 45% | [11]; at 1.2 µM -13% | [11]; at 3.7 µM -7% | [11]; at 11.0 µM -6% | [11]; at 33.0 µM -6% | [11]; at 100.0 µM 26% | [12]; at 1.2 µM -14% | [12]; at 3.7 µM -10% | [12]; at 11.0 µM 13% | [12]; at 33.0 µM 44% | [13]; [16] 23% | [14]; at 1.2 µM -8% | [14]; at 3.7 µM 4% | [14]; at 11.0 µM 18%

O=C(/C=N/O)Nc1cc(Cl)c(Cl)cc1Cl
inactive: [1]; at 1.2 µM -45% | [1]; at 3.7 µM -47% | [1]; at 11.0 µM -40% | [1]; at 33.0 µM -1% | [1]; at 100.0 µM 62% | [2]; at 1.2 µM -37% | [2]; at 3.7 µM -35% | [2]; at 11.0 µM -36% | [2]; at 33.0 µM -12% | [2]; at 100.0 µM 3% | [3]; at 1.2 µM -17% | [3]; at 3.7 µM 3% | [3]; at 11.0 µM 6% | [3]; at 33.0 µM 51% | [4]; at 1.2 µM -35% | [4]; at 3.7 µM -21% | [4]; [16] 45% | [4]; at 11.0 µM -33% | [4]; at 33.0 µM 10% | [4]; at 100.0 µM 63% | [5]; at 1.2 µM -34% | [5]; at 3.7 µM -22% | [5]; [16] 55% | [5]; at 11.0 µM -26% | [5]; at 33.0 µM -3% | [5]; at 50.0 µM 65% | [5]; at 100.0 µM 43% | [15]; at 1.2 µM -39% | [15]; at 3.7 µM -31% | [15]; at 11.0 µM -32% | [15]; at 33.0 µM 23% | [6]; [16] -12% | [7]; at 1.2 µM 6% | [7]; at 3.7 µM 18% | [7]; at 11.0 µM 1% | [7]; at 33.0 µM 18% | [7]; at 100.0 µM 63% | [8]; [16] 67% | [9]; at 1.2 µM -32% | [9]; at 3.7 µM -27% | [9]; [16] 17% | [9]; at 11.0 µM -21% | [9]; at 33.0 µM 8% | [9]; at 100.0 µM 57% | [10]; at 1.2 µM -56% | [10]; at 3.7 µM -58% | [10]; at 11.0 µM -38% | [10]; at 33.0 µM -1% | [10]; at 100.0 µM 37% | [11]; at 1.2 µM -34% | [11]; at 3.7 µM -26% | [11]; at 11.0 µM -9% | [11]; at 33.0 µM 37% | [12]; at 1.2 µM -55% | [12]; at 3.7 µM -31% | [12]; at 11.0 µM -36% | [12]; at 33.0 µM 28% | [12]; at 100.0 µM 67% | [13]; [16] 36% | [13]; at 50.0 µM 47.2% | [14]; at 1.2 µM -28% | [14]; at 3.7 µM -18% | [14]; at 11.0 µM -12% | [14]; at 33.0 µM 36%
active: [3]; at 100.0 µM 83% | [4]; [17] 98% | [4]; at 50.0 µM 79.2% | [5]; [17] 98% | [15]; at 100.0 µM 75% | [6]; [17] 84% | [8]; [17] 77% | [9]; [17] 89% | [11]; at 100.0 µM 79% | [13]; [17] 99% | [14]; at 100.0 µM 78%
